Measurements as given in PubChem BioAssay (Tox21).
Results filed as inconclusive are left out. A call without a number means that no potency is given here. The source made the active and inactive calls. The call rests on the fitted dose curve; in most records, active means well fitted cell-killing curve with a large enough effect in the repeat runs (not every such curve was filed as active); inconclusive means weak or mixed curves, or effect the other way; inactive means no such curve, though single readings can be large or run the other way.

assay: qHTS assay to identify small molecule antagonists of the estrogen related receptor signaling pathway with the pleiotropic PPARgamma coactivator (PGC) from Tox21 10K library - cell viability counter screen (AID 1224840); conditions: PGC/ERR reporter cells viability, CellTiter-Fluor, 17.5 h; series mostly up to 92.4 µM; further: nearly all actives have a fitted effect of over 40% in size
Excerpt: National Center for Advancing Translational Sciences [NCATS]
NIH Chemical Genomics Center [NCGC]
U.S. Environmental Protection Agency [EPA]
National Institutes of Environmental Health Sciences [NIEHS]
National Toxicology Program [NTP]
U.S. Food and Drug Administration [FDA]
Estrogen related receptors (ERRs), the first orphan nuclear receptors discovered, play an important role in the control of cellular energy metabolism. ERRs are required for high-energy production in response to the environmental challenges. The pleiotropic PPARgamma coactivator (PGC) is a major partner of ERR and a key regulator in energy homeostasis. Together they have been implicated in the etiology of metabolic disorders such as Type 2 diabetes and metabolic syndrome. ERR-alpha was also identified as an adverse marker for breast cancer progression; ERR-alpha-positive tumors have a poor prognosis. To screen and to identify environmental compounds that perturb the ERR and PGC/ERR signaling pathways could provide valuable information for potential therapeutic or preventive measures in the treatment of metabolic disease. To differentiate true PGC/ERR antagonists or agonist from cytotoxic substances, the assay is multiplexed with cell viability assay.
Tox21 Assay Protocol Summary:
The PGC/ERR cells were dispensed at 2,000 cells/5 ul/well in 1536-well white plates using a Multidrop dispenser. After the assay plates were incubated at a 37 C/5% CO2 incubator for 6 hours, 23 nL of compounds dissolved in DMSO, positive and negative controls or DMSO only was transferred to the assay plate by a pin tool. The plates were incubated at 37 C for 17.5 hours. 1 ul/well of CellTiter-Fluor reagent was added into the assay plates using a Flying Reagent Dispenser. After 30-minute incubation at 37 C/5% CO2, the fluorescence intensity in the plates was measured using a ViewLux plate reader.
Potency means the concentration at half of the fitted maximal effect.

| Structure (SMILES) | Potency |
| --- | --- |
| CCCCOCCOCCOC(C)=O | inactive |
| NC(=O)OCC(COC(N)=O)c1ccccc1 | inactive |
| C=C(C)C(N)=O | inactive |
| NC(N)=NC(N)=NCCc1ccccc1 | inactive |
| COc1cc(C=O)ccc1O | inactive |
| COCCOCCOC | inactive |
| CCCCCCCC(=O)OCC(O)CO (stereo not given) | inactive |
| Oc1cccc(O)c1 | inactive |
| C=C(C)OC(C)=O | inactive |
| Cc1ccc(O)c(-n2nc3ccccc3n2)c1 | inactive |
| Nc1ccc(N=Nc2ccccc2)c(N)n1 | 38.6 µM (active) |
| N[C@@H](Cc1c[nH]c2ccccc12)C(=O)O | inactive |
| CCOCCO | inactive |
| OC[C@@H](O)[C@@H](O)[C@H](O)[C@H](O)CO | inactive |
| O=[N+]([O-])c1ccc(O)cc1 | 30.6 µM (active) |
| Nc1cccc(N)c1 | inactive |
| NCCNc1cccc2ccccc12 | inactive |
| CC(C)(C)CC(C)(C)c1ccc(O)c(-n2nc3ccccc3n2)c1 | inactive |
| NC(=O)N/N=C/c1ccc([N+](=O)[O-])o1 | inactive |
| C[C@]12C[C@H](O)[C@H]3[C@@H](CCC4=CC(=O)CC[C@@]43C)[C@@H]1CC[C@@H]2C(=O)CO | inactive |

| Structure (SMILES) | Potency |
| --- | --- |
| CC(O)COc1ccccc1 (stereo not given) | inactive |
| CCCCNC(=O)NS(=O)(=O)c1ccc(N)cc1 | inactive |
| CCCCC/C(C=O)=C\c1ccccc1 | inactive |
| NC(=O)N1c2ccccc2C=Cc2ccccc21 | inactive |
| Cc1cccc2ccccc12 | inactive |
| CCCCOC(=O)CCCCCCCCC(=O)OCCCC | inactive |
| COc1ccc(C(=O)c2ccccc2)c(O)c1 | inactive |
| CCN(CC)CCOC(=O)c1ccc(N)cc1 | inactive |
| Cc1c(N(C)C)c(=O)n(-c2ccccc2)n1C | inactive |
| CC(C)CC(C)CC(O)CC(C)C (stereo not given) | inactive |
| CC(=O)OC/C=C(C)/C=C/C=C(C)/C=C/C1=C(C)CCCC1(C)C | inactive |
| O=C(O)CN(CC(=O)O)CC(=O)O | inactive |
| C/C=C/c1ccc(O)c(OC)c1 | inactive |
| O=c1c(-c2ccc(O)cc2)coc2cc(O)cc(O)c12 | inactive |
| CN(C)C=O | inactive |
| O=C(OCc1ccccc1)c1ccccc1 | inactive |
| O=c1cc[nH]c(=O)[nH]1 | inactive |
| C[C@]12CC[C@@H]3c4ccc(O)cc4CC[C@H]3[C@@H]1CCC2=O | inactive |
| Cc1cccc(C)c1O | inactive |
| O=C1OC(c2ccc(O)cc2)(c2ccc(O)cc2)c2ccccc21 | inactive |
